Compounds with a hit are over-represented: about 8% of the library has one in this group of screens.
LASV entry inh: Lassa virus entry inhibition; Potency, µM (doses to about 37.9 µM), usual class: inhibitors; Lassa virus pseudotype entry inhibition, cell reporter; hit rate 1.2% among 300,000; calls by dose curve; tested in HEK293 cells; note: nearly all actives have a fitted effect of over 50% in size
HCMV antiviral: human cytomegalovirus inhibition; HFF cells, HCMV-luciferase reporter, 72 h; hits give low values; activity change, negative = inhibition, % at 57.5 µM; hit rate 4.5% among 410,000; AID 1259415; in the data active = activity change below about -60%; inconclusive = no clear call, values can overlap the other calls; inactive = above about -39%
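Inhibition of viral replication was scored as loss of reporter luminescence in HFFs infected with HCMV-luciferase (MOI 1 PFU/cell) for 72 h; compounds tested at 2 doses, normalized to buffer and Salinomycin controls.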
FMDV inh: antivirals against foot and mouth disease virus; FMDV antiviral cell-based qHTS; Potency, µM (series often up to 57.9 µM), usual class: inhibitors; hit rate 1.2% among 410,000; calls by dose curve; tested in HEK293T cells; note: read-out not given here; nearly all actives have a fitted effect of over 45% in size
HCV inhibitor: blocks hepatitis C virus | Potency, µM (doses to about 41.8 µM), usual class: inhibitors | AID 651820 | hit rate 3.4% among 340,000 | Huh7.5.1 HCVcc-Cre infection, luciferase reporter, 44 h; active = well fitted inhibition curve with a large enough effect; inconclusive = small, poorly fitted or top-dose-only effect, or another doubt; inactive = no such curve, though single readings can be large or run the other way
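Infectious HCVcc-Cre (~0.5 moi) was added to cells just after compound, with cells seeded 4 h earlier at 1,000 per well. Luciferase activity after 44 h culture reported infection; substrate was incubated 15 min at room temperature before reading.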
Marburg entry inh: Marburg virus entry inhibition; Potency, µM (series often up to 37.8 µM), actives largely listed as inhibitors; hit rate 1.8% among 300,000; Marburg virus pseudotyped entry inhibition, cell reporter; AID 540276; calls by dose curve; tested in HEK293 cells
SARS PLpro yeast: blocks SARS-CoV papain-like protease in a yeast assay | S. cerevisiae expressing SARS-CoV PLpro, growth rescue | Potency, µM (top dose mostly 32.9 µM), hits mostly activators | hit rate 0.19% among 330,000; calls by dose curve; note: nearly all actives have a fitted effect of over 55% in size
A number is an active result; – = inactive; ? = inconclusive; · = no result given; ! = repeats disagree; [ ] = dose if it differs, or a comment.

SMILES | LASV entry inh | HCMV antiviral | FMDV inh | HCV inhibitor | Marburg entry inh | SARS PLpro yeast
CC(C)(C)C(=O)Nc1ccc(C(=O)OC2CCCCC2)cc1 | ? | · | · | ? | ? | –
S=C(Nc1ccc(Nc2ccccc2)cc1)Nc1ccccn1 | ? | -95 | – | 10µM | ? | –
Cc1ccc(-n2nc(C(=O)O)c(O)cc2=O)cc1 | – | ? | – | – | – | –
NCCOc1ccccc1-c1ccccc1 | – | – | – | – | – | –
Cc1cccc(Nc2nnc(-c3ccc(C)c(S(=O)(=O)N4CCN(C)CC4)c3)c3ccccc23)c1 | ? | -69.4 | – | · | ? | ·
COc1ccc(-c2cncnc2-c2ccc(OC)cc2O)cc1 | · | -64 | ? | – | · | –
Cc1cc(-c2ccc(C)c(S(=O)(=O)N(C)c3ccc(C)c(C)c3)c2)on1 | – | – | 40µM | · | · | ·
O=C(Nc1cccnc1)c1ccc([N+](=O)[O-])o1 | · | – | – | ? | · | –
COc1ccc(C(=O)Nc2ccccc2C(=O)N/N=C/c2ccncc2)cc1OC | ? | – | 14.1µM | – | ? | –
Cc1cccc(N2CCN(C(=O)CCS(=O)(=O)c3ccc4c(c3)oc(=O)n4C)CC2)c1C | ? | -62! | ? | 11µM | – | –
CC(Sc1ccccc1)C(=O)N1CCN(S(=O)(=O)c2ccccc2C(F)(F)F)CC1 (stereo unspecified) | – | · | ? | – | – | –
COc1ccc([N+](=O)[O-])cc1NC(=O)CSCc1ccc(Br)cc1 | – | – | – | ? | – | –
CC(=O)c1c(C)[nH]c(C(=O)OCC(=O)Nc2cc(C)on2)c1C | – | – | – | ? | – | –
O=C(Cc1cccc(F)c1)Nc1ccc2c(c1)CCC2 | – | -98.2 | – | – | – | –
C=CCc1ccc(OCC(O)CN2CCN(c3ccccc3OC)CC2)c(OC)c1 (stereo unspecified) | · | – | ? | ? | · | –
Cc1ccc(-c2cc[n+](Cc3ccccc3)cc2)cc1 | – | ? | ? | ? | ? | –
O=C(NNC(=O)c1ccccc1C(=O)O)c1ccc(O)cc1 | – | – | – | 13µM | – | –
Cn1nnnc1SCCCNCc1cc(Cl)ccc1OCc1ccc(F)cc1 | – | ? | – | · | ? | ·
CCN(CC)S(=O)(=O)c1cccc(C(=O)Nc2nc3cc4c(cc3s2)OCCO4)c1 | ? | -98 | 13µM | 2.2µM | 18µM | –
CC1(C)S[C@@H]2[C@H](NC(=O)[C@H](N)c3ccccc3)C(=O)N2[C@H]1C(=O)O | – | -60! | – | –[8.37 µM] | – | –
O=C1NN(c2ccc(F)c(Cl)c2)C(=O)/C1=C\c1cccc(OC(=O)c2cccs2)c1 | – | – | 28µM | – | – | –
N=c1ccn(Cc2cccc(F)c2)cc1 | – | ? | ? | 3.2µM | – | –
CC(=O)c1c(C)[nH]c(C(=O)OCC(=O)Nc2ccc(Cl)cc2[N+](=O)[O-])c1C | – | ? | ? | ? | 6.31µM | –
COc1cc(-c2nc(C)cnc2C)cc2c1OCCN(C(=O)Cc1cc(OC)c(OC)c(OC)c1)C2 | · | · | – | · | · | ·
COc1ccc(C2CC(c3ccc(Cl)cc3)=NN2C(=O)c2cccc([N+](=O)[O-])c2)cc1 (stereo unspecified) | ? | – | – | – | – | –
SMILES | LASV entry inh | HCMV antiviral | FMDV inh | HCV inhibitor | Marburg entry inh | SARS PLpro yeast
Cc1c(C(=O)N2CCCCC2)nnn1-c1nonc1N | – | -62 | – | – | – | –
COc1ccc(CCNC(=O)C(=O)NCCC2CCCCN2S(=O)(=O)c2ccccc2)cc1 (stereo unspecified) | ? | ? | ? | – | – | –
CCN1CCCC1CNC(=O)c1cnn(-c2nccc(-c3cc(OC)ccc3OC)n2)c1C (stereo unspecified) | · | · | – | · | · | ·
COc1ccc(-n2ccnc2SCC(=O)Nc2ccc(F)cc2F)cc1 | – | -91.2 | – | · | · | ·
CCOc1ccc(S(=O)(=O)N2CCN=C2c2ccccc2)cc1 | – | – | – | – | ? | –
CCN(CC)CCC(=O)Nc1cccc2c1C(=O)c1ccccc1C2=O | – | -99 | – | ? | ? | –
Cc1ccc2[nH]c(C(=O)Nc3ccccc3)cc2c1 | – | – | – | · | ? | ·
CN1CCN(C(=O)CCN2C(=O)/C(=C/c3cccc(Br)c3)SC2=S)CC1 | – | – | – | ? | ? | –
Cc1cc(NC(=O)CCCn2ccc([N+](=O)[O-])n2)n(Cc2ccc(F)cc2)n1 | – | -84 | – | ? | – | –
COc1ccc(NC(=O)Cc2ccccc2)cn1 | ? | – | – | – | – | –
COc1ccc(NS(=O)(=O)c2ccc3oc(Nc4ccc5c(c4)OCCO5)nc3c2)cc1 | ? | -84.7 | – | 3.98µM | – | –
Cc1cccc(N2CCN(C(=O)CCNS(=O)(=O)c3ccc4c(c3)CCC(=O)N4)CC2)c1C | 6.5µM | ? | – | ? | ? | –
Cc1ccc(C(=O)N/C(=C/c2ccc(-c3ccc([N+](=O)[O-])cc3)o2)C(=O)NCCCN(C)C)cc1 | ? | ? | – | – | 3.98µM | ·
C=CCN1C(=O)[C@@]2(CC(C)=C[C@@H](COc3ccccc3)O2)c2ccccc21 | · | · | · | · | – | ·
CC(=O)N1CCc2c(sc(NC(=O)CS(=O)(=O)c3ccc(F)cc3)c2C(N)=O)C1 | – | – | – | – | – | –
Cc1ccnc(NC(c2ccccc2)c2ccc3cccnc3c2O)c1 (stereo unspecified) | ? | -78 | – | 13µM | ? | ·
Cc1cc(C)nc(N2CCN(c3ccc(F)cc3)CC2)n1 | · | – | – | 10µM | · | –
COc1ccc(OCC(=O)Nn2c(-c3ccc(C)cc3)nc3ccccc3c2=O)cc1 | – | – | ? | – | – | –
CC(C)Oc1ccc(C(=O)NNC(=O)c2ccccc2C(=O)O)cc1 | · | – | – | – | · | –
CN(C)CCNC(=O)C1CCN(Cc2cc3ccccc3n2Cc2ccccc2)CC1 | ? | -101.4 | · | · | · | ·
O=C(CCCNC(=O)c1ccc(Cl)cc1)Nc1nccs1 | – | – | – | – | – | –
COc1ccc(CNC(=O)/C=C\c2ccc3[nH]cc(CCN(C)C)c3c2)cc1 | · | · | – | · | 35µM | ·
CC(=O)Nc1ccc(Nc2cc3[nH]c(-c4cccc(F)c4)cc3cn2)cc1 | · | – | · | · | · | ·
CCCNC(=O)N1N=C(c2ccc(N)cc2)c2cc3c(cc2[C@H]1C)OCO3 | · | · | – | · | · | ·
CCN1CCN(c2ccc(S(=O)(=O)N3CCOCC3)cc2NC(=O)C(C)Oc2cccc(Cl)c2)CC1 (stereo unspecified) | ? | – | – | ? | ? | –
Cc1ccc(C(C)(C)C)cc1S(=O)(=O)N1CCC(C(=O)N2CCN(c3ccc(O)cc3)CC2)CC1 | 2.8µM | ? | ? | ? | ? | –
CCOC(=O)Cc1csc(NC(=S)NC(=O)c2ccccc2)n1 | – | -65 | – | – | – | –

Compound activity (PubChem)
